# The panel holds about 83,000 compounds, 20% with a hit somewhere; the sample as a whole holds those more often.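 Note: values are percent growth. 100 is the growth of untreated cells, values between 100 and 0 indicate rising inhibition; between -100 and 0 indicates cell death.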 Unmarked numbers belong to inactive results. Active and inactive are the calls of the source. Rule for the calls: active = growth percent below 10; inactive = the rest.
# Experiments:
# Assay in all cases: NCI-60 one-dose screen, 48 h (100 = growth as untreated, 0 = no growth, -100 = all killed)
# Settings in all cases: 10 µM unless noted
# SK-MEL-2 melanoma = test system: SK-MEL-2 melanoma
# EKVX NSCLC = test system: EKVX NSCLC
# SN12C renal = test system: SN12C renal
# UO-31 renal = test system: UO-31 renal
# TK-10 renal = test system: TK-10 renal
# ACHN renal = test system: ACHN renal
# CAKI-1 renal = test system: CAKI-1 renal
# A498 renal = test system: A498 renal
# RPMI-8226 leukemia = test system: RPMI-8226 leukemia
# OVCAR-8 ovarian = test system: OVCAR-8 ovarian
# OVCAR-5 ovarian = test system: OVCAR-5 ovarian
# OVCAR-4 ovarian = test system: OVCAR-4 ovarian
# SK-OV-3 ovarian = test system: SK-OV-3 ovarian
# IGROV1 ovarian = test system: IGROV1 ovarian
# OVCAR-3 ovarian = test system: OVCAR-3 ovarian
# HS 578T breast = test system: HS 578T breast
# NCI/ADR-RES ovarian = test system: NCI/ADR-RES ovarian
# CCRF-CEM leukemia = test system: CCRF-CEM leukemia
# MOLT-4 leukemia = test system: MOLT-4 leukemia
# SR leukemia = test system: SR leukemia
Structure (SMILES),growth (SK-MEL-2 melanoma),growth (EKVX NSCLC),growth (SN12C renal),growth (UO-31 renal),growth (TK-10 renal),growth (ACHN renal),growth (CAKI-1 renal),growth (A498 renal),growth (RPMI-8226 leukemia),growth (OVCAR-8 ovarian),growth (OVCAR-5 ovarian),growth (OVCAR-4 ovarian),growth (SK-OV-3 ovarian),growth (IGROV1 ovarian),growth (OVCAR-3 ovarian),growth (HS 578T breast),growth (NCI/ADR-RES ovarian),growth (CCRF-CEM leukemia),growth (MOLT-4 leukemia),growth (SR leukemia)
O=C1OCC2=C1C(c1ccccc1)c1cc3c(cc1N2CCO)OCO3 (configuration not stated),14.6%,35.4%,39%,43.9%,63.4%,36.5%,35.8%,6.06% (active),46.4%,63.3%,46.8%,52%,6.79% (active),39.5%,3.99% (active),23.1%,-20.4% (active),,,
CC1(C)CN(CCNc2nccc(-c3c(-c4cccc(O)c4)nc4sccn34)n2)S(=O)(=O)N1,24.1%,108%,57.6%,60.5%,119%,39.4%,,81.7%,96.1%,103%,94.1%,70.9%,44.7%,38.5%,77.5%,71.6%,111%,49.6%,71.8%,17.5%
CC1=C(O)C(=O)CC1,118%,96.2%,97%,94%,111%,111%,,83.7%,110%,101%,112%,105%,107%,107%,115%,107%,106%,115%,108%,78.4%
O=C1OCC2=C1C(c1ccccc1)c1cc3c(cc1N2CCO)CCC3 (configuration not stated),17.1%,22.7%,23.2%,38.1%,54.5%,29.7%,26.7%,-21.5% (active),23.9%,36.5%,26.1%,30%,-20.7% (active),12.4%,-21.6% (active),3.94% (active),-70.4% (active),,,
CCSCC1CC(O)(c2ccccc2)C(c2ccccc2)C(c2ccc(F)cc2)O1 (configuration not stated),-0.854% (active),0.894% (active),-22.9% (active),-0.34% (active),-15.4% (active),-14.3% (active),-13.5% (active),,-16.1% (active),1.93% (active),-2.48% (active),-9.01% (active),6.98% (active),11.2%,-62.9% (active),-35.3% (active),-24.8% (active),2.04% (active),-48.2% (active),1.33% (active)
CC(C)CCSc1nc(-c2ccc(F)cc2)c(C#N)c(N2CCN(C)CC2)n1,77.4%,87.8%,88.8%,51.3%,88.2%,76.5%,,69.7%,80%,83.2%,91.3%,96.7%,87%,95.2%,93.9%,79.1%,87.2%,78.9%,72.5%,67.5%
Oc1c(C(Nc2ccccc2Br)c2ccccc2)ccc2cccnc12 (configuration not stated),12.1%,23.4%,24.7%,16.8%,30.3%,13.5%,,47.7%,45.8%,23.5%,44.5%,31.4%,35.2%,20.1%,32.8%,59.2%,2.07% (active),17.3%,4.89% (active),1.95% (active)
COc1ccc(Oc2nc(Nc3ccc(N4CCOCC4)cc3)ncc2NC(=O)Nc2cccc(OC)c2)cc1,39.2%,84.6%,50.7%,75.8%,75.9%,68%,,66.3%,56.8%,50.3%,103%,75.8%,87%,76.2%,68.4%,60.5%,85.2%,68.1%,40.4%,74.2%
CC1(C)CC(=O)c2cc3c(N)c(C(=O)Nc4ccc(Cl)cc4)sc3nc2C1,101%,93.2%,110%,109%,95.2%,117%,,75.6%,103%,111%,,,106%,111%,111%,109%,114%,97.2%,104%,113%
COc1cc(CN(CCC(O)N2CCCC2=O)Cc2ccc3c(c2)OCO3)cc(OC)c1OC (configuration not stated),94.5%,107%,105%,78.1%,112%,100%,,118%,98.7%,100%,98.5%,108%,102%,95%,105%,103%,103%,98.3%,85.2%,86.3%
O=P(O)(O)C(O)(Cc1cccnc1)P(=O)(O)O,111%,103%,94%,84.6%,144%,,94.2%,119%,98.2%,94.6%,118%,86.9%,111%,95.8%,100%,,102%,79.1%,,
COc1cc(C2CC(c3ccc(Cl)cc3)=NN2C(C)=O)ccc1Oc1ccnc2cc(Cl)ccc12 (configuration not stated),67.2%,51.9%,70.9%,57.5%,37.4%,,26.1%,69%,87.3%,,81.2%,-23.8% (active),18.4%,58.1%,24%,,53.2%,87.1%,97.4%,76.4%
O=[N+]([O-])c1ccc(N/N=C/c2ccccc2O)nc1,35%,29.7%,37.7%,25.5%,26.2%,,4.68% (active),97.8%,,24.3%,60.9%,39.3%,32.7%,18.6%,69.1%,79.7%,21.3%,17.1%,14.3%,14.8%
N/C(=C\C(=O)n1nc(-c2ccccc2)cc1N)c1ccccc1,-16.7% (active),69.5%,62.1%,38.2%,101%,,65.3%,67.8%,,60.6%,70.9%,72%,65.5%,16.5%,20.2%,-6.87% (active),17%,40.1%,43%,
CN1C(=O)C(C(=O)/C=C/c2ccccc2C(=O)O)C(=O)N(C)C1=O,106%,105%,101%,87%,102%,108%,,104%,,102%,104%,109%,88.8%,119%,110%,98.5%,114%,91.9%,97.1%,98.1%
S=C(S)Oc1cccc2cccnc12,105%,115%,89.8%,62.2%,100%,,91.7%,105%,106%,108%,108%,92.2%,100%,86.1%,120%,96.2%,106%,103%,83.6%,87.7%
C/C(=N\Nc1ccc([N+](=O)[O-])cn1)c1ccc(N)cc1,100%,109%,94.8%,87.7%,105%,97.8%,,82.4%,,109%,98.2%,100%,115%,93.5%,101%,109%,115%,96.3%,-11.7% (active),21.8%

# Reference: PubChem BioAssay (NCI)
